Results reported in the supplement of paper PMC10849652.
About 7,900 targets were measured; listed, in parts, are those with a hit and a random draw of the rest. About 0.6% of all pairs of compound and target were hits.

Legend:
Test in all cases: log2 fold change, soluble protein after heating vs DMSO (PISA); higher = thermal stabilisation; K562 cells, 10 uM, 30 min; active = over 0.2 and 3.5 SD of the protein, either way, in both replicates (recomputed)
[1] = compound: CS(=O)(=O)c1ccc(-c2cnc(N)c(C(=O)Nc3ccccc3)n2)cc1
Method in brief: (§1)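 K562 cells at 2×10^6 cells/mL were given 10 μM compound for 30 min. Aliquots then went through 3 min of heating across 48°C-58°C, were pooled, and were extracted in PBS with 0.5% NP-40 at 4°C, and the supernatant after 21,000xg for 90 min was quantified by TMTpro 16plex LC-MS/MS with channel sums equalised. Thermal stability relative to control samples, from duplicates, is given as log2 fold change.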

crizotinib = compound: C[C@@H](Oc1cc(-c2cnn(C3CCNCC3)c2)cnc1N)c1c(Cl)ccc(F)c1Cl [crizotinib]
Method in brief: as §1

[2] = compound: C[C@@H]1COCCN1C2=NC(=NC(=C2)C3(CC3)S(=O)(=O)C)C4=C5C=CNC5=CC=C4
Method in brief: as §1

[3] = compound: C[C@H](C1=CC=C(C=C1)C(=O)NC2=C3C=CNC3=NC=C2)N
Method in brief: as §1

duvelisib = compound: C[C@H](Nc1ncnc2nc[nH]c12)c1cc2cccc(Cl)c2c(=O)n1-c1ccccc1 [duvelisib]
Method in brief: as §1

gandotinib = compound: Cc1cc(Nc2cc(CN3CCOCC3)c3nc(C)c(Cc4ccc(Cl)cc4F)n3n2)n[nH]1 [gandotinib]
Method in brief: as §1

tozasertib = compound: Cc1cc(Nc2cc(N3CCN(C)CC3)nc(Sc3ccc(NC(=O)C4CC4)cc3)n2)n[nH]1 [tozasertib]
Method in brief: as §1

[4] = compound: Cc1cc(SCc2sc(-c3ccc(C(F)(F)F)cc3)nc2C)ccc1OCC(=O)O
Method in brief: as §1

doramapimod = compound: Cc1ccc(-n2nc(C(C)(C)C)cc2NC(=O)Nc2ccc(OCCN3CCOCC3)c3ccccc23)cc1 [doramapimod]
Method in brief: as §1

ispinesib = compound: Cc1ccc(C(=O)N(CCCN)[C@@H](c2nc3cc(Cl)ccc3c(=O)n2Cc2ccccc2)C(C)C)cc1 [ispinesib]
Method in brief: as §1

bafetinib = compound: Cc1ccc(NC(=O)c2ccc(CN3CC[C@H](N(C)C)C3)c(C(F)(F)F)c2)cc1Nc1nccc(-c2cncnc2)n1 [bafetinib]
Method in brief: as §1

[5] = compound: Cc1cccc(CC(=O)N2CCc3c2ccc(-c2cn(C)c4ncnc(N)c24)c3F)n1
Method in brief: as §1

nilotinib = compound: Cc1cn(-c2cc(NC(=O)c3ccc(C)c(Nc4nccc(-c5cccnc5)n4)c3)cc(C(F)(F)F)c2)cn1 [nilotinib]
Method in brief: as §1

[6] = compound: Cc1nc(Nc2n[nH]c3c2CN(C(=O)N[C@H](CN(C)C)c2ccccc2)C3(C)C)c2sccc2n1
Method in brief: as §1

dasatinib = compound: Cc1nc(Nc2ncc(C(=O)Nc3c(C)cccc3Cl)s2)cc(N2CCN(CCO)CC2)n1 [dasatinib]
Method in brief: as §1

[7] = compound: Cc1ncc(-c2ccnc(Nc3ccc(S(C)(=O)=O)cc3)n2)n1C(C)C
Method in brief: as §1

[8] = compound: Cn1cc(-c2ccc3c(c2)CCN3C(=O)Cc2cccc(C(F)(F)F)c2)c2c(N)ncnc21
Method in brief: as §1

[9] = compound: Cn1cc(-c2ccc3nnc(C(F)(F)c4ccc5ncccc5c4)n3n2)cn1
Method in brief: as §1

tipifarnib = compound: Cn1cncc1[C@@](N)(c1ccc(Cl)cc1)c1ccc2c(c1)c(-c1cccc(Cl)c1)cc(=O)n2C [tipifarnib]
Method in brief: as §1

mubritinib = compound: FC(F)(F)c1ccc(/C=C/c2nc(COc3ccc(CCCCn4ccnn4)cc3)co2)cc1 [mubritinib]
Method in brief: as §1

Measured: log2 fold change

PPP1R35 (UniProt Q8TAP8)
Sequence of UniProt Q8TAP8 (Q8TAP8 whole entry, looked up): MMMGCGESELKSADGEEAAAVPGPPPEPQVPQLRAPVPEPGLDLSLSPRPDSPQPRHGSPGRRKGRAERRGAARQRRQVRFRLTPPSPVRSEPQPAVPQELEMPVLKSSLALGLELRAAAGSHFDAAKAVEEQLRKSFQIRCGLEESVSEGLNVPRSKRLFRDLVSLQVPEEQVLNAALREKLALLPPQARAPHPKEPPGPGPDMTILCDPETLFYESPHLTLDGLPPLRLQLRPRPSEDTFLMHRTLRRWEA
inactive: [1] -0.025 | crizotinib -0.036 | [2] 0.179 | [3] -0.037 | duvelisib -0.071 | gandotinib 0.044 | tozasertib 0.007 | [4] 0.025 | doramapimod 0.024 | ispinesib -0.058 | bafetinib -0.039 | [5] 0.058 | nilotinib 0.008 | [6] -0.031 | dasatinib -0.04 | [7] -0.095 | [8] -0.024 | [9] -0.042 | tipifarnib -0.022 | mubritinib 0.065

POLR2K (UniProt P53803)
inactive: [1] 0.029 | crizotinib 0.18 | [2] 0.074 | [3] 0.098 | duvelisib 0.154 | gandotinib -0.011 | tozasertib -0.065 | [4] 0.001 | doramapimod -0.059 | ispinesib 0.029 | bafetinib -0.052 | [5] -0.057 | nilotinib -0.021 | [6] 0.029 | dasatinib 0.081 | [7] 0.089 | [8] 0.006 | [9] 0.019 | tipifarnib -0.036 | mubritinib -0.008

PPT2 isoform 3 (UniProt Q9UMR5)
Sequence of UniProt Q9UMR5 (Q9UMR5 whole entry, looked up): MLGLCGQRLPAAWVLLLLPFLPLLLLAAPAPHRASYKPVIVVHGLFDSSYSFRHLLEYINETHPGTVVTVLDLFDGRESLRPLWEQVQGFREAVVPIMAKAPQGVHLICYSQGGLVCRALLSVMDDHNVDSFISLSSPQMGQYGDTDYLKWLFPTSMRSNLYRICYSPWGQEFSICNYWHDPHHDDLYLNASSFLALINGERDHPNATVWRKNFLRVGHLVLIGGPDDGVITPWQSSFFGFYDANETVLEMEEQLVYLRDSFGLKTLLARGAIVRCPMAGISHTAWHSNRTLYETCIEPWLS
inactive: [1] 0.074 | crizotinib -0.182 | [2] -0.021 | [3] -0.148 | duvelisib 0.057 | gandotinib 0.001 | tozasertib -0.04 | [4] -0.069 | doramapimod 0.006 | ispinesib -0.041 | [5] -0.013 | nilotinib 0.031 | [6] 0.013 | dasatinib 0.055 | [7] -0.045 | [8] 0.07 | [9] 0.037 | tipifarnib 0.013 | mubritinib 0.034
active: bafetinib -0.301

PSMD12 (UniProt O00232)
Sequence of UniProt O00232 (O00232 whole entry, looked up): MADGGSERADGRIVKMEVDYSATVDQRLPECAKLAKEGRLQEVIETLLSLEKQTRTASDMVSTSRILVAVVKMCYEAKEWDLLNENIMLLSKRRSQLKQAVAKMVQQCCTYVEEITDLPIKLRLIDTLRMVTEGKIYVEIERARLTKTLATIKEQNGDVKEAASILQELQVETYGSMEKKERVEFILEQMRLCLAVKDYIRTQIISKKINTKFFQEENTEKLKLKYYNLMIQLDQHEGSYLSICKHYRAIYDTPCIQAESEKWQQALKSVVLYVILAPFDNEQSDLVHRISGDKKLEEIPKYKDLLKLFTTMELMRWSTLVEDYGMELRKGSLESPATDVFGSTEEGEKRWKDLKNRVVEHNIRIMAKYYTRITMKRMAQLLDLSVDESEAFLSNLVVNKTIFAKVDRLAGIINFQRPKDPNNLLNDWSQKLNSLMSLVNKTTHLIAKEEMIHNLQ
inactive: [1] 0.053 | crizotinib 0.009 | [2] -0.03 | [3] 0.073 | duvelisib -0.053 | gandotinib 0.029 | tozasertib 0.068 | [4] 0.057 | doramapimod 0.019 | ispinesib 0.003 | bafetinib 0.119 | [5] 0.033 | nilotinib 0.026 | [6] 0.044 | dasatinib 0 | [7] -0.001 | [8] -0.088 | [9] -0.022 | tipifarnib 0.019 | mubritinib -0.034

PDE12 (UniProt Q6L8Q7)
inactive: [1] 0.047 | crizotinib 0.032 | [2] 0.088 | [3] -0.133 | duvelisib 0.069 | gandotinib 0.027 | tozasertib -0.007 | [4] 0 | doramapimod -0.027 | ispinesib 0.065 | bafetinib -0.013 | [5] 0.002 | nilotinib -0.004 | [6] 0.017 | dasatinib -0.061 | [7] -0.006 | [8] 0.067 | [9] 0.066 | tipifarnib -0.078 | mubritinib 0.066

PSPC1 (UniProt Q8WXF1)
Sequence of UniProt Q8WXF1 (Q8WXF1 whole entry, looked up): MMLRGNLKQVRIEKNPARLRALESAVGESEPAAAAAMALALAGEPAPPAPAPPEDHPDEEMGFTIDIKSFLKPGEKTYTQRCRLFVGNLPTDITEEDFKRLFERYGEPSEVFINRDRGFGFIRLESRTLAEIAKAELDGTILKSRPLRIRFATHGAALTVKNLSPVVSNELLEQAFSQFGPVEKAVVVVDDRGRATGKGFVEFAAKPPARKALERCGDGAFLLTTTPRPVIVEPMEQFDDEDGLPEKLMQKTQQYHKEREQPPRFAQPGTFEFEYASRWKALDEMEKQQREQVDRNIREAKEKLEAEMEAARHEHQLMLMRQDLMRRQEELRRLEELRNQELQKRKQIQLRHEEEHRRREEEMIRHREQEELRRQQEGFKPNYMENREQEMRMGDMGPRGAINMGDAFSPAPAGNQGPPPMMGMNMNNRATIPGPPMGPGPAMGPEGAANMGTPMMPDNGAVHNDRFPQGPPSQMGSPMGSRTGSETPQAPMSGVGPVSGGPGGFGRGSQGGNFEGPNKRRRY
inactive: [1] -0.068 | crizotinib 0.076 | [2] -0.044 | [3] 0.088 | duvelisib -0.03 | gandotinib -0.09 | tozasertib 0.01 | [4] 0.04 | doramapimod -0.028 | ispinesib -0.217 | bafetinib 0.015 | [5] 0.088 | nilotinib -0.004 | [6] -0.179 | dasatinib -0.02 | [7] -0.112 | [8] -0.003 | [9] 0 | tipifarnib -0.004 | mubritinib -0.033

PURA (UniProt Q00577)
Sequence of UniProt Q00577 (Q00577 whole entry, looked up): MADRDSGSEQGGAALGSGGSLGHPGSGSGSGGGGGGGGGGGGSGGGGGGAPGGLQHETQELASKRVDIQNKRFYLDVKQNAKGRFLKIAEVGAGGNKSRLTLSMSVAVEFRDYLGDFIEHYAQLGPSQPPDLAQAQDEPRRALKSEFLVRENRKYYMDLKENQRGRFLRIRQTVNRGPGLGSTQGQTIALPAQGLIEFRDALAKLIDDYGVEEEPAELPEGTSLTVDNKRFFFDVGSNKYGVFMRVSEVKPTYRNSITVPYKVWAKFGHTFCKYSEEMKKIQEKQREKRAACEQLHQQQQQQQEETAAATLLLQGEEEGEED
inactive: [1] -0.064 | crizotinib 0.03 | [2] -0.44 | [3] 0.287 | duvelisib -0.165 | gandotinib 0.334 | tozasertib 0.069 | [4] -0.012 | doramapimod 0.063 | ispinesib -0.143 | bafetinib 0.108 | [5] -0.089 | nilotinib 0.06 | [6] 0.105 | dasatinib 0.335 | [7] 0.017 | [8] -0.382 | [9] -0.12 | tipifarnib 0.207 | mubritinib -0.06

PPP2R5C isoform 5 (UniProt Q13362)
Sequence of UniProt Q13362 (Q13362 whole entry, looked up): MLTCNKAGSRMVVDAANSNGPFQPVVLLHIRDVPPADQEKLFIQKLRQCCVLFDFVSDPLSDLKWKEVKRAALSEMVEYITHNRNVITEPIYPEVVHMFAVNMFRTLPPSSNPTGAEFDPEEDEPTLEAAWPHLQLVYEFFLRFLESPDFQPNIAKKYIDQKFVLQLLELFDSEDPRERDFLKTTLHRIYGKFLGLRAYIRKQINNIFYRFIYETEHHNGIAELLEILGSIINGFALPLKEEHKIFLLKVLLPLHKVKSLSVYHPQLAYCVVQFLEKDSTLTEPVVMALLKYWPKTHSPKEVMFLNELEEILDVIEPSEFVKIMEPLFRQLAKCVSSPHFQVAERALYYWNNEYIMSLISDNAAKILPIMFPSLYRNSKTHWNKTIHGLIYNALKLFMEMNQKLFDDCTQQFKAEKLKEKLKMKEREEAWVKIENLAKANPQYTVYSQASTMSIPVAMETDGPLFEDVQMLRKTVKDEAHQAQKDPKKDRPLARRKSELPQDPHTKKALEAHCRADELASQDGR
inactive: [1] -0.054 | crizotinib -0.071 | [2] 0.023 | [3] -0.05 | duvelisib 0.009 | gandotinib -0.024 | tozasertib -0.019 | [4] 0.069 | doramapimod -0.043 | ispinesib 0.007 | bafetinib -0.024 | [5] 0.005 | nilotinib -0.168 | [6] -0.026 | dasatinib -0.227 | [7] 0.026 | [8] 0.031 | [9] -0.06 | tipifarnib -0.099 | mubritinib 0.042

PARP1 (UniProt P09874)
inactive: [1] 0.088 | crizotinib 0.037 | [2] 0.007 | [3] 0.012 | duvelisib 0.102 | gandotinib -0.029 | tozasertib 0.08 | [4] 0.165 | doramapimod -0.065 | ispinesib -0.126 | bafetinib 0.05 | [5] -0.009 | nilotinib -0.028 | [6] -0.112 | dasatinib -0.245 | [7] 0.178 | [8] 0.026 | [9] 0.131 | tipifarnib -0.117 | mubritinib 0.044

PML (UniProt P29590)
Sequence of UniProt P29590 (P29590 whole entry, looked up): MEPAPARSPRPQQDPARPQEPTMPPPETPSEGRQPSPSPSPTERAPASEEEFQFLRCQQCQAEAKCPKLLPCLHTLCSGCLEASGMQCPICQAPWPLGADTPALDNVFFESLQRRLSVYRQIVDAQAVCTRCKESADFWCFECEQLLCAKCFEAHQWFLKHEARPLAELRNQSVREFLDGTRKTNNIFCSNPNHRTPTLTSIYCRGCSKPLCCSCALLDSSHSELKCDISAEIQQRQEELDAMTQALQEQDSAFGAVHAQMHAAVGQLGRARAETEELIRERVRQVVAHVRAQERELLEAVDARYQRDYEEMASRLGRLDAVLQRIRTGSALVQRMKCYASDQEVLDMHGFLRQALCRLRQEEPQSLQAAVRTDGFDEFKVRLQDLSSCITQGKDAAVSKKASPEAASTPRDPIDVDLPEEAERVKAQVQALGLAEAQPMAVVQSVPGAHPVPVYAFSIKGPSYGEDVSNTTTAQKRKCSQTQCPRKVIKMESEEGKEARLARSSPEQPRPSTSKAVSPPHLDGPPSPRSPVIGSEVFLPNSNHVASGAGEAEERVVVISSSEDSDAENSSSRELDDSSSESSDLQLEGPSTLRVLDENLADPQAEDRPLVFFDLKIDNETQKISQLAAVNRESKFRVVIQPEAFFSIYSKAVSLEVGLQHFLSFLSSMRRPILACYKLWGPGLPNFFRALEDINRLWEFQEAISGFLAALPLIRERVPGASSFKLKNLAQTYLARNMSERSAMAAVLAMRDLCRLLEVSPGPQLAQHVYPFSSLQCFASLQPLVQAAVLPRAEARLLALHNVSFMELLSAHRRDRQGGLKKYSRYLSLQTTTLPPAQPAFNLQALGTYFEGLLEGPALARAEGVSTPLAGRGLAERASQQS
inactive: [1] -0.011 | crizotinib 0.017 | [2] 0.025 | [3] -0.027 | duvelisib 0.072 | gandotinib -0.019 | tozasertib 0.07 | [4] -0.051 | doramapimod -0.054 | ispinesib -0.027 | bafetinib -0.078 | [5] 0.029 | nilotinib -0.035 | [6] -0.046 | dasatinib -0.036 | [7] -0.037 | [8] -0.047 | [9] -0.003 | tipifarnib 0.014 | mubritinib -0.023

PRIM2 (UniProt P49643)
Sequence of UniProt P49643 (P49643 whole entry, looked up): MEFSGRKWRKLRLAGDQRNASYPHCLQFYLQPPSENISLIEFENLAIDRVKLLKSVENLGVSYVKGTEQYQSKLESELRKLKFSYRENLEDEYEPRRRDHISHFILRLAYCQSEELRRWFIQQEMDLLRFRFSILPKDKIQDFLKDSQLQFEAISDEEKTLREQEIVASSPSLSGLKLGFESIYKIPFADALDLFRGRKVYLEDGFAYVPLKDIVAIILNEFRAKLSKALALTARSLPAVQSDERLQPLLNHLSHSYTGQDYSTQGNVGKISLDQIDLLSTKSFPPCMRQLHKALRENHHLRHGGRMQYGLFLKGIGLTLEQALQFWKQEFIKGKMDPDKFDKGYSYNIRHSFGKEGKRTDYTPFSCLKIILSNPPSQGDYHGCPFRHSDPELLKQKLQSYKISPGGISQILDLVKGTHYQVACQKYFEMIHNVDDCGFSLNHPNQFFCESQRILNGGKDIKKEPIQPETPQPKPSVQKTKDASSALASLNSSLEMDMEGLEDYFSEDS
inactive: [1] 0.078 | crizotinib -0.063 | [2] 0.154 | [3] 0.066 | duvelisib -0.038 | gandotinib 0.07 | tozasertib 0.059 | [4] 0.145 | doramapimod -0.06 | ispinesib -0.061 | bafetinib 0.007 | [5] -0.019 | nilotinib -0.063 | [6] -0.06 | dasatinib -0.128 | [7] 0.021 | [8] 0.015 | [9] 0.046 | tipifarnib -0.018 | mubritinib 0.101

PSMD11 (UniProt O00231)
inactive: [1] 0.036 | crizotinib -0.024 | [2] -0.035 | [3] 0.074 | duvelisib -0.04 | gandotinib 0.046 | tozasertib 0.08 | [4] 0.07 | doramapimod 0.013 | ispinesib 0.045 | bafetinib 0.15 | [5] 0.042 | nilotinib 0.054 | [6] 0.068 | dasatinib -0.004 | [7] -0.014 | [8] -0.074 | [9] -0.043 | tipifarnib -0.021 | mubritinib -0.054

PXK (UniProt Q7Z7A4)
Sequence of UniProt Q7Z7A4 (Q7Z7A4 whole entry, looked up): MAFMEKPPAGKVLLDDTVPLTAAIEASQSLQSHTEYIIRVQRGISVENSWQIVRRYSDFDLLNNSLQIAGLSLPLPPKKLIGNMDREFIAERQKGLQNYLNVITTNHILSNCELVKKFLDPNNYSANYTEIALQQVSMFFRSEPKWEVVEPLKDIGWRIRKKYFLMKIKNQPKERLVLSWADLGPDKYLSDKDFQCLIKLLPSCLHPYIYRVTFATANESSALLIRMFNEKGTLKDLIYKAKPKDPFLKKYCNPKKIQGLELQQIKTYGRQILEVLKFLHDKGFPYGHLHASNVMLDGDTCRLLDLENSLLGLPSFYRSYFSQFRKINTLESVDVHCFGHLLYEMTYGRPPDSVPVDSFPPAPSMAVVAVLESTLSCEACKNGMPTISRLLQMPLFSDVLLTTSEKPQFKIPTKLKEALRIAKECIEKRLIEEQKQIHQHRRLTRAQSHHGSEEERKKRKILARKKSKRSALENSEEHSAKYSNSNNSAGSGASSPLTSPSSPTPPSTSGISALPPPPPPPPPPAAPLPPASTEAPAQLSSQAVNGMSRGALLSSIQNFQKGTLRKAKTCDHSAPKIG
inactive: [1] -0.06 | crizotinib -0.139 | [2] 0.032 | [3] -0.026 | duvelisib -0.023 | gandotinib -0.042 | tozasertib -0.024 | [4] 0.011 | doramapimod -0.025 | ispinesib -0.203 | bafetinib -0.01 | [5] 0.086 | nilotinib -0.026 | [6] 0.025 | dasatinib 0.226 | [7] 0.012 | [8] 0.029 | [9] -0.106 | tipifarnib -0.001 | mubritinib 0.098

PTPN23 (UniProt Q9H3S7)
inactive: [1] 0.014 | crizotinib 0.057 | [2] 0.018 | [3] 0.027 | duvelisib 0.116 | gandotinib -0.072 | tozasertib 0.148 | [4] 0.13 | doramapimod -0.002 | ispinesib 0.018 | bafetinib 0.028 | [5] 0.053 | nilotinib -0.07 | [6] -0.096 | dasatinib -0.199 | [7] 0.059 | [8] -0.016 | [9] 0.02 | tipifarnib -0.069 | mubritinib 0.034

PCGF2 (UniProt P35227)
inactive: [1] 0.041 | crizotinib 0.01 | [2] 0.075 | [3] 0.087 | duvelisib 0.124 | gandotinib 0.121 | tozasertib 0.015 | [4] 0.15 | doramapimod -0.089 | ispinesib 0.021 | bafetinib 0.015 | [5] -0.035 | nilotinib -0.097 | [6] -0.235 | dasatinib -0.127 | [7] 0.028 | [8] 0.004 | [9] 0.081 | tipifarnib 0.001 | mubritinib -0.001

PRIM1 (UniProt P49642)
Sequence of UniProt P49642 (P49642 whole entry, looked up): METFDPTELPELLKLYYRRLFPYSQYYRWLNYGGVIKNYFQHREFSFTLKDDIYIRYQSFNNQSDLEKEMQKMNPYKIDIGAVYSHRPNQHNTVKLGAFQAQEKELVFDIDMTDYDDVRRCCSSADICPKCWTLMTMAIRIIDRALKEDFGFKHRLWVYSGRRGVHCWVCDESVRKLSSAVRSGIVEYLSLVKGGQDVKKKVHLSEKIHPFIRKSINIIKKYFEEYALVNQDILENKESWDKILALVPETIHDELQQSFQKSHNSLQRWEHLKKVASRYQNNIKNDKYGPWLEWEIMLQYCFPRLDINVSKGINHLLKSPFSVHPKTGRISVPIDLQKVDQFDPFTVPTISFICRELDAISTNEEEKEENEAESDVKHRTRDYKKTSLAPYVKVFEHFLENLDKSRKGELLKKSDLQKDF
inactive: [1] 0.051 | crizotinib -0.066 | [2] 0.039 | [3] 0.086 | duvelisib -0.011 | gandotinib -0.131 | tozasertib 0.001 | [4] 0.102 | doramapimod 0.007 | ispinesib -0.082 | bafetinib 0.046 | [5] 0.01 | nilotinib -0.034 | [6] -0.055 | dasatinib -0.161 | [7] -0.009 | [8] -0.033 | [9] 0.009 | tipifarnib -0.073 | mubritinib 0.06
